Activity calls are given as the source filed them.

The test system of assay [1] is PRMT1 (protein arginine N-methyltransferase 1). Nature of the assay: PRMT1 binders on small-molecule microarrays, primary screen, biochemical, small-molecule microarray, 635 nm fluorescence (AID 1088).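 Also: binding of Prmt1 protein to compounds spotted on small-molecule microarray slides.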 Particulars: small-molecule microarray binding, higher = more signal.
Assay [2] in a line: yeast growth modulation, basal conditions, primary screen, YJM789 clinical isolate, OD600, 24 h (AID 1089).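 Also: growth of clinical yeast isolate S. cerevisiae YJM 789 seeded 1000 cells per well; test concentration not given here.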 Particulars: S. cerevisiae YJM789 growth, higher = more signal, called active from +8 up or from −8 down.
Assay [3] can be described thus: fission yeast growth modulation, primary screen, strain 972, OD600, 24 h, no modulator (AID 1090).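 Also: basal condition with compound alone and no growth modifier present; test concentration not given here.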 Particulars: S. pombe 972 growth, higher = more signal, called active from +8 up or from −8 down.
Assay [4] can be described thus: S. cerevisiae growth modulation with rapamycin, primary screen, strain BY4716, OD600, 96 h (AID 1091). Also: test concentration not given here. Particulars: higher = more signal, called active from +8 up or from −8 down.
For assay [5], the target named is Torsin-1A-interacting protein 2 (Homo sapiens) (UniProt Q8NFQ8). Nature of the assay: LULL1 binders on small-molecule microarray, primary screen, cell lysate, human LULL1 lysate, 635/667 nm fluorescence (AID 1092).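 Also: probe is lysate of COS7 cells overexpressing human LULL1; score merges per-feature 667 nm fluorescence with signal-to-noise.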 Particulars: hLULL1 lysate binding, 635 nm fluorescence, higher = more signal.
Assay [6] in a line: E. coli growth modulation, two-sided OD650, primary screen, E. coli filamentation project, strain DRC41, 24 h (AID 1093).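 Also: MC1000 strain lacking acrAB efflux and sulA so SOS filamentation is blocked; test concentration not given here.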 Particulars: OD650, 24 h, higher = more signal, called active from +8 up or from −8 down.
Assay [7] can be described thus: small-molecule microarray binders of probe aLefty2, primary screen, biochemical, biotinylated probe, 635/667 nm fluorescence (AID 1094).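 Also: score merges spot fluorescence near 667 nm with spot signal-to-noise ratio.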 Particulars: higher = more signal.
The test system of assay [8] is Noggin (protein binding on small-molecule microarray). Description: Noggin binders on small-molecule microarray, primary screen, biochemical, 635/667 nm fluorescence (AID 1095).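 Also: score merges 667 nm feature fluorescence with signal to noise over triplicate slides.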 Particulars: 635 nm fluorescence, higher = more signal.
In assay [9] the target is Neurogenic locus notch homolog protein 3 (Homo sapiens) (UniProt Q9UM47). Nature of the assay: NOTCH3 binders on small-molecule microarray, primary screen, biochemical, 635/667 nm fluorescence (AID 1096). Particulars: NOTCH3 binding, 635 nm fluorescence, higher = more signal.
Assay [10] is described as follows: small-molecule microarray binders of probe aEGFR, primary screen, biochemical, biotinylated probe, 635/667 nm fluorescence (AID 1097).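 Also: probe is a biotinylated anti-EGFR antibody binding compounds printed on slides; score combines fluorescence near 667 nm and signal to noise of each spot.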 Particulars: higher = more signal.
In assay [11] the test system is Plasmodium falciparum Sir2 (PF13_0152, Sir2A). Description: pfSir2 binders on small-molecule microarrays, primary screen, biochemical, small-molecule microarray, 635 nm fluorescence (AID 1098).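 Also: score merges spot fluorescence intensity with its signal-to-noise ratio.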 Particulars: small-molecule microarray binding, fluorescence 635 nm; higher = more signal.
Assay [12] is described as follows: small-molecule microarray binders of probe aDKK1, primary screen, biochemical, biotinylated probe, 635/667 nm fluorescence (AID 1099).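 Also: score merges 667nm spot fluorescence with signal to noise across triplicate slides; reference of the scale not given here.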 Particulars: higher = more signal.
A short description of assay [13]: small-molecule microarray binders of probe aCHRDL2, primary screen, biochemical, biotinylated probe, 635/667 nm fluorescence (AID 1100). Particulars: higher = more signal.
Assay [14] in a line: splicing luciferase reporter signal modulators, primary screen, spliceosome inhibition project, cell-based, HEK293, splice +/- reporter (AID 1101).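 Also: HEK293 cells carrying a splicing-competent luciferase reporter gene; test concentration not given here.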 Particulars: luminescence, 24 h, higher = more signal, called active from +8 up or from −8 down. (In general: A reporter such as luciferase makes a cellular process visible.)
The target in assay [15] is Fibroblast growth factor 10 (Homo sapiens) (UniProt O15520). Nature of the assay: FGF10 binders on small-molecule microarrays, primary screen, biochemical, small-molecule microarray, 635 nm fluorescence (AID 1102). Particulars: FGF10 binding, fluorescence 635 nm, higher = more signal.
For assay [16], the system named is glycogen synthase kinase-3 (GSK3A per assay name; protocol says GSK3B). Description: GSK3 binders on small-molecule microarrays, primary screen, biochemical, small-molecule microarray, 635 nm fluorescence, GSK3A (AID 1103). Also: the record names both GSK3A and GSK3B. Particulars: small-molecule microarray binding, fluorescence 635 nm; higher = more signal.
The target in assay [17] is Epidermal growth factor receptor (Homo sapiens) (UniProt P00533). Nature of the assay: EGFR binders on small-molecule microarrays, primary screen, biochemical, small-molecule microarray, 635 nm fluorescence (AID 1104).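 Also: score merges 667 nm emission intensity with spot signal to noise over triplicate slides.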 Particulars: EGFR binding, higher = more signal.
For assay [18], the target named is Follistatin-related protein 3 (Homo sapiens) (UniProt O95633). Nature of the assay: FSTL3 binders on small-molecule microarrays, primary screen, biochemical, small-molecule microarray, 635 nm fluorescence (AID 1105).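 Also: score merges emission near 667 nm and signal to noise per printed spot across three slides.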 Particulars: FSTL3 binding, higher = more signal.
The target of assay [19] is Dickkopf-related protein 1 (Homo sapiens) (UniProt O94907). Nature of the assay: DKK1 binders on small-molecule microarrays, primary screen, biochemical, small-molecule microarray, 635 nm fluorescence scan (AID 1106).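 Also: score merges emission near 667 nm with signal to noise over three replicate slides.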 Particulars: DKK1 binding, higher = more signal.
Assay [20] deals with Inhibin beta A chain (activin A). Description: INHBA (activin A) binders on microarrays, primary screen, biochemical, small-molecule microarray, 635 nm fluorescence scan (AID 1107).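 Also: mouse activin A protein probed at 4.33 µg/mL on printed slides; score merges bound-protein fluorescence near 667 nm with spot signal-to-noise.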 Particulars: small-molecule microarray binding, higher = more signal.

Fibroblast growth factor 10 (Homo sapiens), sequence (O15520 whole entry, looked up): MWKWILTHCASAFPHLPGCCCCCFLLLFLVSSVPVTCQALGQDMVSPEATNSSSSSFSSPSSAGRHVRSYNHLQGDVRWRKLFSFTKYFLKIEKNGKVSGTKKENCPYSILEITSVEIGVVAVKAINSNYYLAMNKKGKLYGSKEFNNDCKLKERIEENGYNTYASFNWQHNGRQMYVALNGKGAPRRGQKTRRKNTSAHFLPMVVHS
Dickkopf-related protein 1 (Homo sapiens), sequence (O94907 whole entry, looked up): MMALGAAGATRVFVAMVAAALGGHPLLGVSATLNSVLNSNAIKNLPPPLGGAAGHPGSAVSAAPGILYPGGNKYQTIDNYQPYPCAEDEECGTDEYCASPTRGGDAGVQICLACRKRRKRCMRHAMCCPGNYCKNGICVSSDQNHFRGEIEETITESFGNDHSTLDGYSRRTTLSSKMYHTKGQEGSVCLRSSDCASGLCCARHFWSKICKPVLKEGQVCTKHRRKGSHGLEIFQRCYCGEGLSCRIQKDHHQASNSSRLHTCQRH
Epidermal growth factor receptor (Homo sapiens), sequence (P00533 whole entry, looked up): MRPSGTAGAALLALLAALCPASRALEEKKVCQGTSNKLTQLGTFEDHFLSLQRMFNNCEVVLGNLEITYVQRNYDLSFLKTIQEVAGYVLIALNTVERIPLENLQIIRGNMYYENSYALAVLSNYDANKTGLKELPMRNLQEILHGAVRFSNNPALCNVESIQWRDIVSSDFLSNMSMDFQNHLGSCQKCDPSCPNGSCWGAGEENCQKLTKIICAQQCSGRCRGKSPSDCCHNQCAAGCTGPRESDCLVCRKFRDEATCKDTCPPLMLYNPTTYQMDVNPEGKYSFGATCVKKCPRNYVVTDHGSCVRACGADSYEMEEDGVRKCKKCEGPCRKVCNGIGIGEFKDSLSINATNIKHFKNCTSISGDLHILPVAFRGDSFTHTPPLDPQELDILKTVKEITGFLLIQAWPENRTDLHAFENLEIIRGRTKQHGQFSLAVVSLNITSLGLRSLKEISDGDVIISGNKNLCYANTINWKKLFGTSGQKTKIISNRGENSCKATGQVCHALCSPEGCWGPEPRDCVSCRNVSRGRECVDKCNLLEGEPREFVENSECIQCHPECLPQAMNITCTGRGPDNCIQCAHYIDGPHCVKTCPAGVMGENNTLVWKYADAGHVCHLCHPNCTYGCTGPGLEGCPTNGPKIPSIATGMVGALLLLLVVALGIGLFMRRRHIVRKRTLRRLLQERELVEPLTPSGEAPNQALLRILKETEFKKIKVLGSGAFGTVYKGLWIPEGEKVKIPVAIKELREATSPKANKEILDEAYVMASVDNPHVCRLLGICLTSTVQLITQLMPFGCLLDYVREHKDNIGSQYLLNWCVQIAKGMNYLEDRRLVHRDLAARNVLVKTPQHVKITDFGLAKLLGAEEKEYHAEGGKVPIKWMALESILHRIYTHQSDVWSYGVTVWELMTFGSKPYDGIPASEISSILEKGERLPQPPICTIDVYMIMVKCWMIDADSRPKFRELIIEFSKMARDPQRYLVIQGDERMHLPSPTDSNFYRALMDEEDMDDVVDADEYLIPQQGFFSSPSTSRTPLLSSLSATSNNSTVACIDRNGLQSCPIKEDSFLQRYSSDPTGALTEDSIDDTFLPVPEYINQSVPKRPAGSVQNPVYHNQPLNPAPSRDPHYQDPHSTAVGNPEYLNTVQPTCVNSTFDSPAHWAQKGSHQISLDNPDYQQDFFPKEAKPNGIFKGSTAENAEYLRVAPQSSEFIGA
Neurogenic locus notch homolog protein 3 (Homo sapiens), sequence (Q9UM47 whole entry, looked up): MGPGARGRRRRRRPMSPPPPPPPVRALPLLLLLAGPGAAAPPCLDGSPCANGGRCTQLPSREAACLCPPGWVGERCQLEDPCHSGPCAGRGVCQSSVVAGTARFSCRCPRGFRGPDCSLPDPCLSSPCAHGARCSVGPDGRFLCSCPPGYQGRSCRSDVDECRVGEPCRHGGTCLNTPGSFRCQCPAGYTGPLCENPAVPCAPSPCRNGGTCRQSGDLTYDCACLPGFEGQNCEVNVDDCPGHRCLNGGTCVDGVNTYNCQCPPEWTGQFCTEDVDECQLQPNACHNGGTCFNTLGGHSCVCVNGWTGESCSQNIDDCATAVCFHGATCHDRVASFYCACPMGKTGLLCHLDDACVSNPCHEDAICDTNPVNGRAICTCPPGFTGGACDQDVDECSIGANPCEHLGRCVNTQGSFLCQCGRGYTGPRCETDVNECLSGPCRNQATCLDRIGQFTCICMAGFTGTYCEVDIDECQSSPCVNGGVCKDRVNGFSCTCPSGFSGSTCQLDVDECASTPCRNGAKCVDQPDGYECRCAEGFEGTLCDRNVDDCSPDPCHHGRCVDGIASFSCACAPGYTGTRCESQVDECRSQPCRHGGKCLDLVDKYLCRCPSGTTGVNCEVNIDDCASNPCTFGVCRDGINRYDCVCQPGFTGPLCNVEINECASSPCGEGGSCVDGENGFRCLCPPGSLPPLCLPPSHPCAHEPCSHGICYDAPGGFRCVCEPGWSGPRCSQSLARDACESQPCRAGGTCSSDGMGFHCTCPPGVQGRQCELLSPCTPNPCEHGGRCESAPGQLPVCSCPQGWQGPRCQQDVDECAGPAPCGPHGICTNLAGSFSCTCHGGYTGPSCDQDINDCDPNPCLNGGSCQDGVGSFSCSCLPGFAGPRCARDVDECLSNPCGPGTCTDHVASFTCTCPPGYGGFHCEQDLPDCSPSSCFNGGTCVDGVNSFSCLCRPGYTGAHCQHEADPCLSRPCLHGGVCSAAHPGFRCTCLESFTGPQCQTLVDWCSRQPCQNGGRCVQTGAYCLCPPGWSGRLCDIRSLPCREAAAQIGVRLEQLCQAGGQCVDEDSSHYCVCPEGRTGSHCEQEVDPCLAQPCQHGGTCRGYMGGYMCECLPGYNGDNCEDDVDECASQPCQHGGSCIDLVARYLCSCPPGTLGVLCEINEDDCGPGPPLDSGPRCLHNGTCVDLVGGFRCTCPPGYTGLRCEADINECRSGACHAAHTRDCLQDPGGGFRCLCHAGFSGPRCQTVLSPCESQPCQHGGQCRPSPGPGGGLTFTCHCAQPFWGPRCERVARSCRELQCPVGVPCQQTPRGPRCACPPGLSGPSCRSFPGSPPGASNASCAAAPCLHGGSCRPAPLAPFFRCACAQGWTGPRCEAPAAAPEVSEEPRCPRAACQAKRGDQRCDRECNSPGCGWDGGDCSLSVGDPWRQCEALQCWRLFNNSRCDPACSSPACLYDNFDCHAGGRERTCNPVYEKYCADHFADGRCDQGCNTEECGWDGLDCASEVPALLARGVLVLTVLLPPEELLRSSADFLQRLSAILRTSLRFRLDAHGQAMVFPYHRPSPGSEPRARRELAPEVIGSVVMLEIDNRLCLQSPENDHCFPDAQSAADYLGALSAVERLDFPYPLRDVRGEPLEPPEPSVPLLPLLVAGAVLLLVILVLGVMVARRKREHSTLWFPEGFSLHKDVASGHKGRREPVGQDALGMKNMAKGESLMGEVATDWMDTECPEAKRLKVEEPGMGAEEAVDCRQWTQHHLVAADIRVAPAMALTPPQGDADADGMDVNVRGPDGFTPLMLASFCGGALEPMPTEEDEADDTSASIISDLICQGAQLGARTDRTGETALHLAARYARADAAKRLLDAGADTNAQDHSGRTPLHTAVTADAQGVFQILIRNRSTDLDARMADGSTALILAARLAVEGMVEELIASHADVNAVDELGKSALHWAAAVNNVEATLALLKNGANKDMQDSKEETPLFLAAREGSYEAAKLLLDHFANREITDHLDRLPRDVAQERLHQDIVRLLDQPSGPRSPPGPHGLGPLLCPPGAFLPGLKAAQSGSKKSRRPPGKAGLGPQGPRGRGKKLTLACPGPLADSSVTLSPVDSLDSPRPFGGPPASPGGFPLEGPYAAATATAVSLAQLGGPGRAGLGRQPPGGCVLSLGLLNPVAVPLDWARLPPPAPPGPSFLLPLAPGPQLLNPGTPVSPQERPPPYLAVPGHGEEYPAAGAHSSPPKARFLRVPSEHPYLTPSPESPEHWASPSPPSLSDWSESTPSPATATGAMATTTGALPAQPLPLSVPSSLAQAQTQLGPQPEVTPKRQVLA
Follistatin-related protein 3 (Homo sapiens), sequence (O95633 whole entry, looked up): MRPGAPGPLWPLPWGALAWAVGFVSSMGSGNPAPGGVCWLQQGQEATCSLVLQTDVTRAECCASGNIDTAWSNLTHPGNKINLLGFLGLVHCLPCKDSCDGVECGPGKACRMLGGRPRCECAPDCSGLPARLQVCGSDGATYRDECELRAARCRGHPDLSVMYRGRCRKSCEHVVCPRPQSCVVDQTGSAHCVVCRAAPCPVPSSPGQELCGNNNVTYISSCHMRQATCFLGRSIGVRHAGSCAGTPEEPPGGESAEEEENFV
Torsin-1A-interacting protein 2 (Homo sapiens), sequence (Q8NFQ8 whole entry, looked up): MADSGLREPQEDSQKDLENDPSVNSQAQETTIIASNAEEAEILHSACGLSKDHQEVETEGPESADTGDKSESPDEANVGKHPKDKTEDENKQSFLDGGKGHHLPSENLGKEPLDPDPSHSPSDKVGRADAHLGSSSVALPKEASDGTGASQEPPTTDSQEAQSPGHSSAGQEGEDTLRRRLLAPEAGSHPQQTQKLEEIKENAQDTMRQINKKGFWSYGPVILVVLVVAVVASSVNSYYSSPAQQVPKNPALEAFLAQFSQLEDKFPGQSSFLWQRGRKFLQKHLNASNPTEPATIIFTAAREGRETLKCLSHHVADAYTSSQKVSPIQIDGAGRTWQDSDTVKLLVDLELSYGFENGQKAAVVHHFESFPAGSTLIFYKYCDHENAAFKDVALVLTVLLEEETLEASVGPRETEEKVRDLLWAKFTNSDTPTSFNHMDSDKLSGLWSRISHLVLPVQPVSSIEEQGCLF

Regarding `C[C@]1(C(=O)NC2CC2)c2ccccc2C(=O)N(Cc2ccccc2)[C@H]1c1ccc(CO)cc1`, the composite z-score is -1.09 in assay [1]; -0.488 in [5]; -0.0873 in assay [7]; -0.918 in [8]; -1.59 in assay [9]; -0.278 in assay [10]. Besides, the composite z-score was 1.13 in [11]; 0.432 in assay [12]; 0.951 in assay [13]; -1.01 in assay [15]; -0.84 in [16]; -1.12 in assay [17]. Also, the composite z-score in [18] was -0.761; in assay [19], -0.594; in [20], -0.0478. In addition, the z-score in assay [2] was -0.653 (inactive); in assay [3], -1.75 (inactive); in assay [4], -0.785 (inactive); in assay [6] it was 1.84 (inactive); in [14], -0.502 (inactive).
Take `N#Cc1ccc(C(O)C2C=CC3C(=O)N(c4ccccc4)C(=O)C3N2Nc2ccccc2)cc1` (stereo not given): the composite z-score in assay [1] was 0.0016; in assay [5], 2.62; in assay [7], 0.443; in [8], -0.383; in [9], 0.744; in assay [10], 0.104. Moreover, the composite z-score in [11] is 0.592; in assay [12] it was 0.759; in [13], 1; in assay [15] it was 0.913; in assay [16], -0.0985; in assay [17], 0.107. Also, the values for the composite z-score in assay [18], in [19] and in assay [20] were 0.391, -0.352 and 0.877, respectively. Moreover, the z-score is 0.953 (inactive) in assay [2]; -0.145 (inactive) in assay [3]; -0.248 (inactive) in assay [4]; 0.445 (inactive) in assay [6]; -1.04 (inactive) in [14].
On to `O=C1O[C@H](c2ccccc2)[C@H](c2ccccc2)N2[C@H]1[C@@H](C(=O)Nc1nc3ccccc3s1)[C@]1(C(=O)Nc3ccccc31)[C@H]2c1ccc(OCCO)cc1`, for which the composite z-score in assay [1] is 1.31; in assay [5], 1.96; in assay [7], -0.0446; in [8], 1.5; in assay [9] it was 1.05; in assay [10], 0.0162. Besides, the composite z-score is 1.35 in assay [11]; 0.07 in assay [12]; 0.341 in [13]; 0.841 in assay [15]; 1.31 in [16]; 0.836 in assay [17]. In addition, the composite z-score is 1.36 in assay [18], 1.31 in assay [19] and 0.715 in [20]. The z-score was 1.48 (inactive) in assay [2]; 1.95 (inactive) in [3]; 3.31 (inactive) in [4]; 0.0528 (inactive) in assay [6]; -0.472 (inactive) in assay [14].
Consider `[N-]=[N+]=NCc1ccccc1[C@@H]1OC(c2ccc(OCCCO)cc2)=N[C@]1(CCS(=O)(=O)c1ccccc1)C(=O)NCC(O)CO` (stereo not given in full), for which the composite z-score is 1.54 in assay [1]; 3.85 in [5]; 0.267 in assay [7]; 1 in assay [8]; 0.832 in assay [9]; -0.0435 in assay [10]. The composite z-score in assay [11] was 1.46; in assay [12], 0.76; in assay [13], 1.03; in assay [15], 1.22; in assay [16], -0.323; in [17], -0.0077. For the same molecule, the composite z-score in assay [18] is 0.6; in assay [19], -0.227; in assay [20], 0.736. In addition, the z-score in [2] is -1.69 (inactive); in [3], -0.741 (inactive); in assay [4] it was 0.897 (inactive); in [6] it was 0.171 (inactive); in assay [14], -1.33 (inactive).
Take `C=CCN1C(=O)[C@@]2(CCS(=O)(=O)c3ccccc3)N=C(c3ccc(OCCCO)cc3)O[C@H]2c2ccccc21`: the composite z-score in assay [1] was 1.54; in [5], 2.88; in assay [7], -0.0177; in assay [8], 1.43; in assay [9] it was 1.12; in assay [10], 0.154. Also, the composite z-score turned out to be 1.32 in [11]; 0.331 in assay [12]; 0.482 in assay [13]; 0.69 in assay [15]; 1.33 in assay [16]; 0.958 in assay [17]. For the same molecule, the values for the composite z-score in assay [18], in assay [19] and in [20] were 1.14, 0.822 and 1.18, respectively. The z-score was 0.15 (inactive) in [2]; -0.0698 (inactive) in assay [3]; 3.13 (inactive) in [4]; 0.192 (inactive) in assay [6]; 0.095 (inactive) in assay [14].
For `CC(C)C(=C=CC[C@H](O)c1cccc(OCCO)c1)C[C@H](O)c1cc(Cl)cc(Cl)c1O`, the composite z-score in assay [1] is 1.03; in [5], 2.37; in assay [7], -0.114; in [8], 0.665; in [9], 0.964; in [10] it was -0.0626. The composite z-score in [11] was 0.507; in assay [12] it was -0.217; in [13], 0.0419; in assay [15], 1.43; in assay [16] it was 0.0728; in assay [17], -0.388. The composite z-score in assay [18] was 0.544; in assay [19], -0.0693; in [20] it was 0.346. Also, the z-score in assay [2] is 0.834 (inactive); in assay [3], -1.06 (inactive); in [4] it was -0.129 (inactive); in assay [6] it was 0.236 (inactive); in assay [14], -0.747 (inactive).
Take `C=CCNC(=O)[C@H]1[C@@H]2C(=O)O[C@@H](c3ccccc3)[C@@H](c3ccccc3)N2[C@@H](c2ccc(O)cc2)[C@]12C(=O)N(C(=O)OCCOC)c1ccccc12`: the composite z-score in assay [1] is 1.42; in assay [5], 2.84; in assay [7], -0.0095; in [8], 0.537; in assay [9] it was 1; in assay [10] it was 0.0798. Moreover, the composite z-score is 1.27 in [11]; -0.689 in assay [12]; -0.0623 in [13]; 1.24 in assay [15]; 0.226 in assay [16]; 1.11 in [17]. Moreover, the composite z-score was 0.552 in assay [18], 0.298 in [19] and 0.204 in assay [20]. For the same molecule, the z-score was 0.734 (inactive) in assay [2]; -0.66 (inactive) in assay [3]; 2.39 (inactive) in assay [4]; 0.507 (inactive) in assay [6]; -1.59 (inactive) in [14].
Consider `COCCOC(=O)N1C(=O)[C@@]2(c3cc(C#CC4=CCCCC4)ccc31)[C@H](C(=O)N1CCCCCCC1)[C@H]1C(=O)O[C@H](c3ccccc3)[C@H](c3ccccc3)N1[C@@H]2c1ccc(O)cc1`, for which the composite z-score in assay [1] stood at 1.56; in assay [5] it was 2.88; in assay [7], 0.295; in [8], 0.795; in [9], 0.807; in assay [10], 0.0383. For the same molecule, the composite z-score in [11] is 0.376; in assay [12] it was 0.923; in assay [13], 1; in assay [15] it was 0.277; in [16], 0.409; in assay [17], 0.285. Also, the composite z-score was 0.735 in assay [18], 0.163 in assay [19] and 1.41 in assay [20]. The z-score in assay [2] was -1.17 (inactive); in assay [3] it was 0.509 (inactive); in [4], 0.983 (inactive); in assay [6], 1.53 (inactive); in [14], -0.802 (inactive).
In the case of `COC(=O)c1nc2oc1CC[C@@H](CO)NC(=O)N(C)Cc1cnnn1C[C@H](Cc1ccccc1)NC2=O`, the composite z-score in assay [1] is 0.0909; in assay [5], 0.715; in assay [7] it was -0.331; in [8] it was 0.419; in [9], -0.139; in [10] it was -0.287. Also, the composite z-score is 1.81 in assay [11]; -0.148 in [12]; 0.106 in assay [13]; -0.0412 in assay [15]; -1.05 in assay [16]; -0.913 in assay [17]. Further, the composite z-score in assay [18] was 0.228; in [19] it was -0.682; in [20], 0.139. Moreover, the z-score in assay [2] is -1.04 (inactive); in assay [3], 0.127 (inactive); in [4], -0.335 (inactive); in assay [6], 1.27 (inactive); in assay [14], -0.495 (inactive).

The values above are taken from PubChem BioAssay.
